# Assay results taken from PubChem BioAssay (NCI).
# This is part of a sample that, as a whole, favours compounds with a hit. Of some 83,000 tested, about 20% had one in any assay.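 Interpretation: 100, growth as untreated; towards 0, rising growth inhibition; 0, no net growth; 0 to -100, cell death. Compounds scoring below 10 were considered active.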 Values without a mark were called inactive. Activity calls are given as the source filed them.
# Tested on: PC-3 prostate
# Assay: NCI-60 one-dose screen, 48 h (100 = growth as untreated, 0 = no growth, -100 = all killed)
# Settings: 10 µM unless noted
row,SMILES,growth
1,CC1=C(C)C(=O)C(Nc2ccc(C)cc2)=C(Br)C1=O,87.8%
2,Cc1ccc(N2CCN(C3=C(Cl)C(=O)c4ncccc4C3=O)CC2)cc1,63.3%
3,COc1ccc2[nH]cc(-c3nc(N)nnc3-c3cn(C)c4ccc(Br)cc34)c2c1,24.5%
4,O=C(/C=C/c1ccccc1Cl)Nc1ncc(Cc2cc(Cl)ccc2Cl)s1,39.8%
5,CN(C)S(=O)(=O)c1ccc(-c2nc(C(Cl)Cl)nc3cc(-c4ccc(F)cc4)nn23)cc1,26.7%
6,Fc1ccc(-c2cn3c(-c4c[nH]c5ccc(Br)cc45)csc3n2)cc1,73.6%
7,C#Cc1nc(/C=C/CCCCCCC(=O)NO)cs1,72.8%
8,C#C[C@]1(O)CC[C@H]2[C@@H]3CC=C4c5sc(Nc6ncccc6C)nc5CC[C@]4(C)[C@H]3CC[C@@]21C,-18.4% (active)
9,CC(C)=CCC[C@](C)(O)[C@H]1CC[C@]2(C)[C@@H]1CC[C@@H]1[C@@]3(C)CC[C@H](N)C(C)(C)[C@@H]3CC[C@]12C,68.3%
10,Cc1cc2nc3c4cc(C#N)ccc4n(CCN(C)C)c3nc2cc1C,4.69% (active)
11,N#Cc1c(-c2cccs2)cc(-c2cnccn2)nc1SCC(=O)N/N=C/c1ccncc1,96.4%
12,CCOC(=O)c1cccc(NC2=C(Cl)C(=O)C(C)=C(C)C2=O)c1,85.6%
13,c1ccc(-c2cn3c(-c4c[nH]c5ccccc45)csc3n2)cc1,43.2%
14,Cc1cc(Br)ccc1-n1cc(C#N)c(N)c1C(=O)c1ccc(Br)cc1,103%
15,Cn1cc(-c2cc3ncnc(Nc4ccc(NC(=O)Nc5cc(C(C)(C)C)on5)cc4)c3s2)cn1,28.5%
16,Nc1cc(C(=O)N/N=C\c2ccc(OC(F)F)c(OC3CCCC3)c2)nn1CC(O)c1ccccc1 (stereo not given),80.7%
17,COc1ccc(C2CC(c3cccc(OCCCCOc4cccc(C5=NOC(c6ccc(OC)cc6)C5)c4)c3)=NO2)cc1 (stereo not given),99.8%
18,O=C(COc1ccc(/C=C2\C(=O)Nc3ccc(Cl)cc32)cc1)Nc1ccc(Cl)cc1,41.7%
19,Cn1cc(-c2nnc(N)nc2-c2c[nH]c3ccc(F)cc23)c2cc(Br)ccc21,22.6%
20,C[C@H](Nc1ncnc2ccc(-c3cnc(Cl)c(NS(C)(=O)=O)c3)cc12)c1ccccc1,2.25% (active)

row,SMILES,growth
1,O=C(CSc1nc2ccccc2c(=O)n1CCc1ccccc1)Nc1ccc(S(=O)(=O)Nc2ccc(Cl)nn2)cc1,89.3%
2,NS(=O)(=O)c1ccc(Nc2nc(N/N=C/C=C/c3ccccc3)nc(Nc3ccccc3)n2)cc1,47.5%
3,O=C1[C@H]2Cc3c([nH]c4ccccc34)[C@H](c3ccc(Br)cc3)N2C(=O)CN1C1CCN(CC2CCCCC2)CC1,60.2%
4,CCc1cc2c(cc1Cl)nc1c(=O)[nH]c(=O)nc-1n2CCOCC(C)(C)C,68%
5,COc1ccc(-c2nc(C#N)c(N3CCC(S(=O)(=O)N4CCOCC4)CC3)o2)cc1,98.2%
6,COC(=O)c1ccc(NC2=C(Cl)C(=O)c3nc(C)ccc3C2=O)cc1,57.3%
7,Cc1ccccc1N1CCN(C2=C(Cl)C(=O)c3ncccc3C2=O)CC1,66.1%
8,CC[C@]12C=CCN3CC[C@@]4(c5ccc(OC)cc5N(C)[C@H]4[C@@](O)(C(=O)OC)[C@@H]1OC(=O)CCN1CCc4ccccc4C1)[C@@H]32,70.1%
9,Cc1nc(N)sc1-c1csc(Nc2ccc(C(F)(F)F)cc2)n1,36.5%
10,Cn1cc(-c2nnc(N)nc2-c2c[nH]c3ccc(Br)cc23)c2cc(Br)ccc21,102%
11,C#C[C@]1(O)CC[C@H]2[C@@H]3CC=C4c5sc(N(C)c6ccccc6)nc5CC[C@]4(C)[C@H]3CC[C@@]21C,59.1%
12,NS(=O)(=O)c1ccc(Nc2nc(Nc3ccccc3)nc(N3N=C(c4ccc(Cl)cc4)CC3c3ccc(Cl)cc3)n2)cc1 (stereo not given),43%
13,O=C(CCCCCCN1CC(=O)N2[C@@H](c3ccc(Cl)s3)c3[nH]c4ccccc4c3C[C@H]2C1=O)NO,47.4%
14,CCCCc1nc2c(N)nc3ccccc3c2n1Cc1cccc(CN)c1,53.3%
15,N#C/C(=C\c1ccc(-c2ccc(Cl)c(Cl)c2)o1)C(=O)Nc1ncc(Cc2ccc(Cl)cc2)s1,36.7%
16,O=C(Nc1ccc(Cl)c(C(F)(F)F)c1)Nc1ccc2oc(=O)ccc2c1,10.6%
17,COc1ccc2[nH]cc(/C=N/Nc3ccnc4cc(Cl)ccc34)c2c1,-86.4% (active)
18,O=C1Nc2ccccc2/C1=C/c1ccc(OCC(=O)c2ccccc2)cc1,82.9%
19,NS(=O)(=O)c1nnc(/N=C/c2c(O)[nH]c3ccccc23)s1,89.3%
20,COc1cc(/C=C2/C(=O)Nc3ccc(Cl)cc32)ccc1OCc1ccc(Cl)cc1,84.2%
